Source: PubChem
Compounds with a hit are over-represented: about 3.3% of the library has one in this group of screens.
AmpC no deterg – blocks E. coli AmpC beta-lactamase in detergent-free assay. AmpC nitrocefin hydrolysis, absorbance 480 nm, 0.0001% Triton. Potency, µM (titrated, usually from 57.1 µM), most hits filed as inhibitors. 330,000 compounds, 0.52% hits. AID 485341; further: nearly all actives have a fitted effect of over 20% in size
Target sequence (P00811 whole entry, looked up): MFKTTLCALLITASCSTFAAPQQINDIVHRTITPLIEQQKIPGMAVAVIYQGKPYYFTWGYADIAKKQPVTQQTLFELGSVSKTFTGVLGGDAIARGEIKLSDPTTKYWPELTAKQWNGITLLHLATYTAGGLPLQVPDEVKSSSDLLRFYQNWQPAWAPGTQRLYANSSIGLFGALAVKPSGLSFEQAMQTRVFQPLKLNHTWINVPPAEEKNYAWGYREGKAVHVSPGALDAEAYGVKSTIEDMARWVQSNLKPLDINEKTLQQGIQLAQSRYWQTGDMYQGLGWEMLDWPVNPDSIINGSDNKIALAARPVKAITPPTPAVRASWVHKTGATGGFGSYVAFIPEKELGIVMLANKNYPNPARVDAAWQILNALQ
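20 mM phosphate pH 7.0 + 0.01% (detergent screen) or 0.0001% Triton X-100; 5.3 nM AmpC reagent; cpd preinc 15 min RT; nitrocefin (800 uM stock) to start; A480 q20 s × 4 min; Activity was normalised to no-enzyme and no-compound control wells.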
Sm TGR inh – inhibitors of Schistosoma mansoni thioredoxin glutathione reductase. purified TGR, DTNB reduction, TNB absorbance 405 nm. Potency, µM (titrated, usually from 114 µM), hits mostly inhibitors. 360,000 compounds, 3% hits. AID 485364; further: nearly all actives have a fitted effect of over 60% in size
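First, TGR (20 nM dispensed) and NADPH were mixed with compound. Second, a 15 min room-temperature incubation followed. Third, further NADPH and then DTNB were added to start the reaction. Finally, TNB absorbance was monitored kinetically.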
AmpC inh detg – blocks E. coli AmpC beta-lactamase in detergent assay. P00811. Potency, µM (doses to about 114 µM), most hits filed as inhibitors. AID 485294. 370,000 compounds, 0.041% hits. AmpC hydrolysis of nitrocefin, absorbance 480 nm, 0.01% Triton; further: nearly all actives have a fitted effect of over 25% in size
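20 mM phosphate pH 7.0 + 0.01% (detergent screen) or 0.0001% Triton X-100; 5.3 nM AmpC reagent; cpd preinc 15 min RT; nitrocefin (800 uM stock) to start; A480 q20 s × 4 min; Activity was normalised to no-enzyme and no-compound control wells.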
Each line names hits and unclear results; the compound was inactive in the other large screens. The call rests on the fitted dose curve; in most records, active means well fitted curve in the direction sought with a large enough effect; inconclusive means small, poorly fitted or top-dose-only effect, or another doubt; inactive means no such curve, though single readings can be large; an effect the other way counts as inactive or inconclusive.

CN(C)CCN1C(=O)C(=O)/C(=C(/O)c2ccc3c(c2)OCCO3)C1c1ccccn1 (stereo unspecified)	none
Cc1ccc(/C=C/C(=O)Nc2sc3c(c2C#N)CCCC3)o1	Sm TGR inh 44.7µM
CN(CC(=O)Nc1ccccc1C(F)(F)F)C(=O)c1cc(Cl)nc2ccccc12	none
CC(CC(=O)OCC(=O)Nc1ccc2[nH]c(=O)[nH]c2c1)c1ccccc1 (stereo unspecified)	none
O=C(CSc1nncn1-c1ccccc1)N1CCCC1	none
COc1ccc(OC)c(S(=O)(=O)Nc2cc3c(cc2N2CCCC2)n(C)c(=O)c(=O)n3C)c1	Sm TGR inh 31.6µM, AmpC inh detg inconclusive
O=C(/C=C/c1ccc(Br)o1)Nc1nnc(C2CC2)s1	Sm TGR inh 11µM
CCOc1ccc(S(=O)(=O)N2CCC(C(=O)N3CCCCCC3)CC2)cc1C	none
N#CC1=C(N)C(C#N)(C#N)C(c2ccc[nH]2)C2CCCC=C12 (stereo unspecified)	Sm TGR inh 16µM
O=C(Nc1ccc(F)cc1)c1ccc(C(=O)N2CCCC(O)C2)cc1 (stereo unspecified)	Sm TGR inh 3.98µM
CCOc1ccc(CNCc2c(C(=O)O)c(C)n(Cc3ccc(C)cc3)c2C)cc1	none (no result: AmpC no deterg)
COCCCNC(=O)c1ccccc1Sc1ccc(NC(C)=O)nc1	AmpC inh detg inconclusive
N#Cc1c(-c2ccccc2)cc(C2CC2)nc1N	none
Cc1cc(C(=O)CCl)c(C)n1CCc1ccc(Cl)cc1	Sm TGR inh 7.94µM
O=C1NN(c2ccccc2)C(=O)/C1=C/c1ccc(-c2ccc(C(=O)O)cc2)o1	AmpC inh detg inconclusive
O=C(/C=C/c1ccccc1)N/C(=C\c1ccco1)C(=O)NCCO	none
COc1cc(C(=O)NNC(=O)/C=C/c2ccco2)cc(OC)c1OC	none (no result: Sm TGR inh, AmpC inh detg)
O=C(CCS(=O)(=O)c1cccc2nonc12)NCc1ccc(Cl)cc1	Sm TGR inh 35.5µM
Cc1nc2c(sc3nc4c(cc32)COC(C)(C)C4)c(=O)n1CC(=O)NCc1ccco1	Sm TGR inh 39.8µM
Nc1ccccc1Nc1ccccc1	none
O=C(/C=C/c1ccccc1)c1ccc2c(c1)OCO2	Sm TGR inh inconclusive
CC(=O)Oc1oc(-c2ccccc2)nc1/C=N/c1ccccn1	Sm TGR inh 28.2µM
CCOc1ccc(C2c3c(oc4ccc(C)cc4c3=O)C(=O)N2CCCN2CCOCC2)cc1 (stereo unspecified)	none (no result: AmpC no deterg)
CCCc1nc2c(sc3nc4c(cc32)COC(C)(C)C4)c(=O)n1Cc1ccco1	Sm TGR inh 35.5µM
CCc1c(C(=O)N/N=C/c2cn[nH]c2-c2ccc(F)cc2)csc1C	AmpC no deterg 16µM, AmpC inh detg inconclusive
COc1cccc(CCNC(=O)CC2C(=O)NCCN2Cc2ccc(C)o2)c1 (stereo unspecified)	Sm TGR inh 50µM
Cc1cc(C(=O)CSc2nnnn2C)c(C)n1CCc1ccc(F)cc1	none
COc1ccc(S(=O)(=O)NCC(c2ccco2)S(=O)(=O)c2ccc(C)cc2)cc1C (stereo unspecified)	Sm TGR inh 0.79µM (no result: AmpC no deterg)
CCOC(=O)c1ccc(N2C(=O)CC(N3CCC(C#N)(c4ccccc4)CC3)C2=O)cc1 (stereo unspecified)	Sm TGR inh 45µM
CCc1ccccc1N1C(=O)C2CC(C)=C(C)CC2C1=O (stereo unspecified)	Sm TGR inh inconclusive, AmpC inh detg inconclusive
O=c1[nH]c2cc3c(cc2cc1CN(CCc1ccccc1)Cc1nnnn1C1CCCC1)OCCO3	Sm TGR inh 45µM
COC(=O)c1ccc(NC(=O)CC2C(=O)N(c3cccc(C)c3)C(=O)N2Cc2ccco2)cc1 (stereo unspecified)	none (no result: AmpC no deterg)
CC(=O)c1sc(NC(=O)CN2C(=O)NC3(CCCC3)C2=O)nc1-c1ccccc1	none
CCNc1nc(C)cc(COC)c1C#N	Sm TGR inh 25µM
CCN(CC)C(=O)C1=C(C)Nc2nc3ccccc3n2C1c1ccc(Cl)cc1 (stereo unspecified)	none (no result: AmpC no deterg)
O=C(NCCc1ccccc1)c1cnc2sc(N3CCCCCC3)nn2c1=O	none (no result: AmpC no deterg)
Cc1ccc(C(=O)N2CCCC(Nc3ccc(F)cc3)C2)cc1C (stereo unspecified)	Sm TGR inh 79.4µM
Cc1cc(C)c(S(=O)(=O)N2CCOC2CNC(=O)C(=O)NCCCN2CCOCC2)c(C)c1 (stereo unspecified)	Sm TGR inh inconclusive
Cc1cc(NS(=O)(=O)c2ccc(NC(=O)C(C)Oc3cc(C)c(Cl)c(C)c3)cc2)no1 (stereo unspecified)	none
O=C(NC(=C(Cl)Cl)S(=O)(=O)c1ccc(Cl)cc1)c1ccccc1	Sm TGR inh 3.5µM
CCOc1ccc(N2C(=O)NC(=O)/C(=C\c3ccc(N4CCCCC4)o3)C2=O)cc1	none
O=C1C=C(c2ccc(OC(F)(F)F)cc2)C[C@@H](c2ccc(Cl)cc2)C1	none
CC(NC(=O)Cc1ccc(NS(=O)(=O)c2cccc(C(F)(F)F)c2)cc1)c1ccccn1 (stereo unspecified)	none
NS(=O)(=O)c1cccc(NC(=O)CN2C(=O)C(=O)N(Cc3ccccc3)C2=O)c1	none (no result: Sm TGR inh, AmpC inh detg)
C[C@@H]1CN([C@H](C)CO)C(=O)Cc2cc(NC(=O)Cn3cnnn3)ccc2O[C@@H]1CN(C)Cc1ccc(Cl)c(Cl)c1	none (no result: Sm TGR inh, AmpC inh detg)
Oc1ccc(/C=N/N(Cc2ccccc2)c2ccccc2)c(O)c1O	AmpC no deterg 17.8µM, Sm TGR inh inconclusive
CCc1ccc(CCC(=O)Nc2sc3c(c2C#N)CCCC3)o1	AmpC no deterg inconclusive
CC(C)n1cc(CN2CCN(C)C(CCO)C2)c2ccccc21 (stereo unspecified)	none
Cc1c(NC(=O)c2ccc(CC(C)C)o2)c(=O)n(-c2ccccc2)n1C	none
CCOC(=O)c1nc2cc3n(c(C)c-2c1C)C(C)C(C)=C3C (stereo unspecified)	none
CC(C)CCN(Cc1ccco1)S(=O)(=O)c1ccc(-c2ccc(=O)[nH]n2)s1	none
CCCOc1ccc(N2C(=O)C3ON(c4ccccc4)C(CCC)C3C2=O)cc1 (stereo unspecified)	Sm TGR inh 22µM
Nc1nc(-c2cc(O)ccc2[N+](=O)[O-])cc(-c2ccccc2)c1[N+](=O)[O-]	Sm TGR inh inconclusive
Cc1c2cnn(-c3ccccc3)c(=O)c2c(C)n1CC(=O)NCc1ccccc1	none (no result: AmpC no deterg)
CCC(C)c1ccccc1N1CC(C(=O)Nc2ccc(C)c(S(=O)(=O)N3CCOCC3)c2)CC1=O (stereo unspecified)	none
CCc1ccc2nc(N=C(N)N)nc(C)c2c1	none
CCCc1cc(N2CCN(c3cccc(C)c3C)CC2)n2cnnc2n1	none (no result: AmpC no deterg)
CC(c1ccco1)N(C(=O)c1cccc(S(=O)(=O)N(C)C)c1)c1ccccn1 (stereo unspecified)	none
COc1coc(C(O)C[N+](=O)[O-])cc1=O (stereo unspecified)	Sm TGR inh 50.1µM
CCN=C1S/C(=C\c2cn(CC)c3ccccc23)C(=O)N1CC	AmpC inh detg inconclusive
Cc1cccc(CN2C(=O)c3ccccc3S(=O)(=O)c3ccc(C(=O)N4CCN(c5cc(C)ccc5C)CC4)cc32)c1	none (no result: AmpC no deterg)
Cn1c(N)c(C#N)c2c(c1=S)COC(C)(C)C2	none
